Data on 20 molecules can be found in PubChem BioAssay.

A number with no mark means an inactive call. For some of these results: Results with a measured potency or affinity are listed apart. Activity calls are given as the source filed them. Unless noted, no rule for the calls is given here.

A short description of test [1]: antimalarial activity against Dd2 strain (AID 2302;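 active = growth inhibition above 50% at the single 2 µM test dose, taken to imply half-maximal potency below 2 µM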;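 also: 0% = DMSO untreated growth and 100% = chloroquine plus artemisinin killed control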). To be noted: P. falciparum Dd2 in RBCs, LDH growth readout, 72 h; at 2 µM; stronger effect = higher value.
The nature of test [2]: HepG2 cytotoxicity, primary screen, cytotoxicity control for P. falciparum antimalarial project, cell-based, ATP luminescence (AID 2303;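 active = inhibition above 50%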;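 also: 0% = DMSO wells and 100% = digitonin-killed cells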). Conditions: HepG2 viability, 24-48 h, at 10 µM, stronger effect = higher value.
Test [3] addresses L-lactate dehydrogenase (Plasmodium falciparum (isolate CDC / Honduras)) (UniProt Q27743). The experiment in a line: PfLDH activity inhibition – cell lysate, 3D7 strain, counter-screen for P. falciparum growth inhibition project (AID 2304).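 Also: 0% = vehicle and 100% = reference inhibitor.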 Conditions: P. falciparum 3D7 crude extract, LDH APAD/NBT absorbance; at 2 µM; stronger effect = higher value. (In general: A counterscreen serves to expose hits that act by an unwanted route or on another target.)

The nature of test [4]: inhibition of 3D7 malaria parasite growth – strain 3D7 (AID 2306).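 Also: 0% = DMSO wells and 100% = chloroquine plus artemisinin control wells.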 To be noted: P. falciparum 3D7 erythrocytic growth, LDH absorbance, 72 h; at 2 µM; stronger effect = higher value.
Test [5] addresses Calcium-dependent protein kinase 1 (Plasmodium falciparum (isolate 3D7)) (UniProt P62344). The test can be described thus: PfCDPK1 kinase inhibitors, biochemical, TCAMS library (AID 1159585; cut-off not given, nearly all actives have IC50 up to about 0.98 µM;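 also: inhibitors leave more ATP so luminescence rises with inhibition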). To be noted: recombinant PfCDPK1, Kinase-Glo ATP depletion luminescence. On the technique in general: Kinase-Glo reads ATP consumption through a luciferase reaction.
In test [6] the target is Plasmodium falciparum protein kinase 6 (PK6, PF3D7_1337100) (UniProt Q8IDW1). The test can be described thus: PfPK6 kinase inhibitors, biochemical, TCAMS library (AID 1159586). To be noted: recombinant PfPK6, Kinase-Glo ATP depletion luminescence.
Chain of Plasmodium falciparum protein kinase 6 (PK6, PF3D7_1337100) (Q8IDW1 1-305): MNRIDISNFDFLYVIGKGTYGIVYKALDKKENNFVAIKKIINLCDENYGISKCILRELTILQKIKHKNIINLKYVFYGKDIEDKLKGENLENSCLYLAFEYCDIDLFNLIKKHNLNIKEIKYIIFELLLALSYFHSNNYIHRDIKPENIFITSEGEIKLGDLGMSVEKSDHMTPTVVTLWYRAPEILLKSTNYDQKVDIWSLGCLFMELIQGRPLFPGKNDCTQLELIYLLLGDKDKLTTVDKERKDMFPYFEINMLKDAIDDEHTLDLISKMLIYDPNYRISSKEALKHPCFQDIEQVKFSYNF
The target in test [7] is Protein kinase 7 (PK7), Plasmodium falciparum 3D7 (PF3D7_0213400) (UniProt Q7YTF7). The experiment in a line: inhibition of Plasmodium PK7 catalytic activity – biochemical, TCAMS antimalarial set, Kinase-Glo luminescence (AID 1159587). To be noted: recombinant PfPK7, Kinase-Glo ATP depletion luminescence.
Chain of Protein kinase 7 (PK7), Plasmodium falciparum 3D7 (PF3D7_0213400) (Q7YTF7 1-343): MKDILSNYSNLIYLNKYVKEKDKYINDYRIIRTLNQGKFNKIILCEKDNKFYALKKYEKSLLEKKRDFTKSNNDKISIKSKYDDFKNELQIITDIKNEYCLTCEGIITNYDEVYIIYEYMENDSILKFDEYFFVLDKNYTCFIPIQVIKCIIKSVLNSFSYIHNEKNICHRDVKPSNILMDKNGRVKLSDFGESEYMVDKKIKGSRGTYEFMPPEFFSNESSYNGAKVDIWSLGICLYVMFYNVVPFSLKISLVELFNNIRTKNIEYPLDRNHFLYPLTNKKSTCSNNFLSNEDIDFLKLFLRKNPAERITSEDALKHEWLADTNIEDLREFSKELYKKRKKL
The target in test [8] is Calcium-dependent protein kinase 4 (Plasmodium falciparum (isolate 3D7)) (UniProt Q8IBS5). The experiment in a line: PfCDPK4 kinase inhibitors, biochemical, TCAMS library (AID 1159588; cut-off not given, nearly all actives have IC50 up to about 0.91 µM). Conditions: recombinant PfCDPK4, Kinase-Glo ATP depletion luminescence.
Chain of Calcium-dependent protein kinase 4 (Plasmodium falciparum (isolate 3D7)) (Q8IBS5 whole entry, looked up): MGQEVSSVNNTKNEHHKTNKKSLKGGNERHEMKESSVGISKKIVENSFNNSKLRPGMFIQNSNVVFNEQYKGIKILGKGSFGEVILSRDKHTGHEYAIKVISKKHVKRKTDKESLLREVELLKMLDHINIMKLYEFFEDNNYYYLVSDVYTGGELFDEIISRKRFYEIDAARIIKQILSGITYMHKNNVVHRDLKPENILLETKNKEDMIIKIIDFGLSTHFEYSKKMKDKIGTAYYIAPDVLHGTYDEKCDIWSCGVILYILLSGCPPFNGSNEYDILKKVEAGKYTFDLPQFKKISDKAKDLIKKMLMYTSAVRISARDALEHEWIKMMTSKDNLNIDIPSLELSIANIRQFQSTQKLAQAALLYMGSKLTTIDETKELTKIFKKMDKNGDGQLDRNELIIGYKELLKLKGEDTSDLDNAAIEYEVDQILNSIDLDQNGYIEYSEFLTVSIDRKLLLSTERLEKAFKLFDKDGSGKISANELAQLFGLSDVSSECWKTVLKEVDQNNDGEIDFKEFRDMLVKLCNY

Chain of L-lactate dehydrogenase (Plasmodium falciparum (isolate CDC / Honduras)) (Q27743 whole entry, looked up): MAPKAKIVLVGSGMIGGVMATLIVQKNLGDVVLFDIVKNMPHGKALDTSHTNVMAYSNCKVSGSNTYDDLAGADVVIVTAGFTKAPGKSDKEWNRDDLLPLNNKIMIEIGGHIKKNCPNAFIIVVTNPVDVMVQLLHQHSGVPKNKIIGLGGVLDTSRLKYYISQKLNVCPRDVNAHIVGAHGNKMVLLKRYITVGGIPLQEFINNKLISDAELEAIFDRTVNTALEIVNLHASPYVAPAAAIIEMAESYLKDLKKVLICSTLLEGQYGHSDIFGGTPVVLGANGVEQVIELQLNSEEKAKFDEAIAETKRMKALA
Chain of Calcium-dependent protein kinase 1 (Plasmodium falciparum (isolate 3D7)) (P62344 whole entry, looked up): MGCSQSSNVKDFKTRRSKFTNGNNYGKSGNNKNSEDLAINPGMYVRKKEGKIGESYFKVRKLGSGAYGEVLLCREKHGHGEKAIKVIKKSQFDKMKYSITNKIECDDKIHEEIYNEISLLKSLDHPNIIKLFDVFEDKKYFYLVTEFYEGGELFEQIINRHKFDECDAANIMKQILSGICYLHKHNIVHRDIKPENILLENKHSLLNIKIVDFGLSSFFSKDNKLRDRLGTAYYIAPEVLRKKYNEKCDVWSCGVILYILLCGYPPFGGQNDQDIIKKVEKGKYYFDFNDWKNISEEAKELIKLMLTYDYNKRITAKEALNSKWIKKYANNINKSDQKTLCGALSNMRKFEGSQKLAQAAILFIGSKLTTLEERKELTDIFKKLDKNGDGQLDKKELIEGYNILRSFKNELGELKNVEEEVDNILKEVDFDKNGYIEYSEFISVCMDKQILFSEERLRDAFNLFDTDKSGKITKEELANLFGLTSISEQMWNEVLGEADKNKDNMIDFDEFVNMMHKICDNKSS

What is called inhibition is the drop in the measured response relative to a control, in per cent. `Cc1ccc2nc(-c3cc(-c4cccc(C#N)c4)cnc3N)[nH]c2c1`: the growth inhibition in test [1] is 99% (active); in test [4], 100% (active). Moreover, the inhibition in test [2] was 40%; in test [3] it was 1%. Further, the outcome in test [5], in test [6], in test [7] and in test [8] was inactive.
As to `COc1cccc(OC)c1-c1ccccc1NC(=O)N1CCCc2cc(C)ccc21`, the growth inhibition in test [1] is 84% (active); in test [4], 82% (active). The inhibition was 51% (active) in test [2] and 5% in test [3]. The result in test [5], in test [6], in test [7] and in test [8] was inactive.
With `Cc1cc(CN2CCC(N3CC(c4ccccc4)(c4ccccc4)OC3=O)C2)ccc1O` (stereo not given), the growth inhibition in test [1] was 68% (active); in test [4], 96% (active). Besides, the values for the inhibition in test [2] and in test [3] were -3% and 1%, respectively. Further, the result in test [5], in test [6], in test [7] and in test [8] was inactive.
As for `Cc1nc(-c2ccccc2)nc(N2CCN(C(=O)c3ccco3)CC2)c1Cc1ccccc1F`, the growth inhibition was 86% (active) in test [1] and 95% (active) in test [4]. Also, the inhibition in test [2] is 7%; in test [3], 1%. Moreover, the result in test [5], in test [6], in test [7] and in test [8] was inactive.
On to `Nc1ncc(-c2ccsc2)c2ccc(-c3cc(NCc4ccccc4)ncn3)cc12`, for which the values for the growth inhibition in test [1] and in test [4] were 86% (active) and 101% (active), respectively. Moreover, the inhibition was 0% in test [2] and 3% in test [3]. For the same molecule, the outcome in test [5], in test [6], in test [7] and in test [8] was inactive.
As to `COc1cc2ccccc2c(OC)c1CCNCCCCNCCc1c(OC)cc2ccccc2c1OC`, the results for the growth inhibition in test [1] and in test [4] were 30% and 99% (active), respectively. In addition, the inhibition in test [2] is 100% (active); in test [3], 7%. The outcome in test [5], in test [6], in test [7] and in test [8] was inactive.
Turning to `N#Cc1ccc(N(CCNS(=O)(=O)c2cc(Br)c(Cl)s2)Cc2ccccc2C(F)(F)F)cc1C(F)(F)F`, the growth inhibition in test [1] was 57% (active); in test [4], 92% (active). The inhibition is 3% in test [2] and -1% in test [3]. Moreover, the result in test [5], in test [6], in test [7] and in test [8] was inactive.
With `Cc1nnnn1-c1ccc(C(=O)N2CCC3(CC2)CN(Cc2ccc(Cl)c(Cl)c2)C(=O)O3)cc1`, the growth inhibition in test [1] is 99% (active); in test [4], 101% (active). Moreover, the inhibition in test [2] and in test [3] was 2% in each case. For the same molecule, the result in test [5], in test [6], in test [7] and in test [8] was inactive.
Regarding `Cc1ccc(C)c2c1[nH]c1ccc(C3=NCCN3)cc12`, the results for the growth inhibition in test [1] and in test [4] were -6% and 100% (active), respectively. For the same molecule, the values for the inhibition in test [2] and in test [3] were 29% and -3%, respectively. Further, the outcome in test [5], in test [6], in test [7] and in test [8] was inactive.
Turning to `O=C(Nc1ccc(CCNCCCc2ccccc2)cc1)Nc1ccc(Cl)c(Cl)c1`, the growth inhibition is 99% (active) in test [1] and 100% (active) in test [4]. Also, the figures for the inhibition in test [2] and in test [3] were 33% and -1%, respectively. In addition, the outcome in test [5], in test [6], in test [7] and in test [8] was inactive.
For the molecule `CCOc1ccc(Br)cc1/C=C/C(=O)Nc1ccc2c(c1)CN(C)CCC2`, the results for the growth inhibition in test [1] and in test [4] were 37% and 97% (active), respectively. The inhibition in test [2] was 18%; in test [3] it was 1%. Besides, the outcome in test [5], in test [6], in test [7] and in test [8] was inactive.
With `C/C=C/C=C/C1=NCCc2cc(OCCC)ccc21`, the results for the growth inhibition in test [1] and in test [4] were 40% and 87% (active), respectively. In addition, the inhibition in test [2] is -1%; in test [3] it was -4%. Besides, the outcome in test [5], in test [6], in test [7] and in test [8] was inactive.
In the case of `Cc1cc(Nc2ccc(OCc3ccccc3Cl)cc2)c2cc(Cl)ccc2n1`, the results for the growth inhibition in test [1] and in test [4] were 58% (active) and 100% (active), respectively. Also, the inhibition was 33% in test [2] and 5% in test [3]. Moreover, the outcome in test [5], in test [6], in test [7] and in test [8] was inactive.
As to `CCNC(=O)N1CCc2ccc(Oc3nc(NCc4ccccc4OC)ncc3C)cc2CC1`, the growth inhibition in test [1] is 76% (active); in test [4], 83% (active). Further, the inhibition in test [2] and in test [3] was -9% each time. Also, the outcome in test [5], in test [6], in test [7] and in test [8] was inactive.
Take `CCCCN1CCN(CCCNc2c3ccccc3nc3ccccc23)CC1`: the growth inhibition is 70% (active) in test [1] and 101% (active) in test [4]. The inhibition was 26% in test [2] and -7% in test [3]. Also, the result in test [5], in test [6], in test [7] and in test [8] was inactive.
Take `Cc1nc2c(c(O)c1Cl)-c1ccc(Oc3cccc(C(F)(F)F)c3)cc1C2=O`: the growth inhibition in test [1] is 95% (active); in test [4], 94% (active). In addition, the figures for the inhibition in test [2] and in test [3] were 25% and -6%, respectively. Besides, the result in test [5], in test [6], in test [7] and in test [8] was inactive.
Turning to `CN1CCCN(Cc2ccc(-c3ccc(NC(=O)c4cccc(Cl)c4)cc3)cc2)CC1`, the growth inhibition was 64% (active) in test [1] and 95% (active) in test [4]. Moreover, the results for the inhibition in test [2] and in test [3] were 55% (active) and 2%, respectively. In addition, the outcome in test [5], in test [6], in test [7] and in test [8] was inactive.
Take `CCOC(=O)c1ccc(NC(=O)Nc2cccc(-c3ccc(-c4nc5c(C)cccc5[nH]4)s3)c2)cc1`: the growth inhibition in test [1] is 99% (active); in test [4], 100% (active). Further, the results for the inhibition in test [2] and in test [3] were 44% and 4%, respectively. Further, the outcome in test [5], in test [6], in test [7] and in test [8] was inactive.
In the case of `CCc1cc(NC2CCN(C)CC2)nc(Nc2ccc(C)cc2)n1`, the results for the growth inhibition in test [1] and in test [4] were 11% and 95% (active), respectively. Moreover, the inhibition in test [2] is 3%; in test [3], -7%. The result in test [5], in test [6], in test [7] and in test [8] was inactive.
For `O=C(Nc1ccc(F)cc1)c1nc2ccccc2nc1Cl`, the growth inhibition in test [1] is 62% (active); in test [4], 80% (active). In addition, the inhibition is 44% in test [2] and -1% in test [3]. For the same molecule, the result in test [5], in test [6], in test [7] and in test [8] was inactive.
